Results from PubChem BioAssay AID1508600 (Functional Genomics Laboratory (NCATS/FGL), 2020).
Out of some 53,000 sequences screened, about 3,700 (7%) were called active. The full list was thinned out, with actives kept by preference. A number with no mark means an inactive call.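 How the source made its calls: active means gene knockdowns whose robust z-score for IL-1 alpha signal is at least 2 or at most -2, so actives lie on both sides; inactive means the rest.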

assay: Components of the Cytosolic LPS Sensing Pathway: Gene Identification via Genome-wide siRNA Screen; details: RAW264.7 macrophages, IL-1a HTRF, actives lie on both sides, screened at 100 nM (by protocol), cells primed 5 h with Pam3CSK4 first;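 further: robust z of the log signal after scaling to non-targeting control siRNA wells of the plate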
Method in brief: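 RAW264.7 mouse macrophages reverse-transfected with single siRNAs (100 nM final) for 48h, primed with Pam3CSK4 for 5 hours, then transfected with LipidA for 24 hour. Supernatant IL-1a read by HTRF; values normalized to negative-control median, log-transformed robust z-scores.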

Sequence	z-score
GCAGUUGACAUUUACUCUCTT against Nol10	2.36 (active)
CCGAAGCAUGAAGAAUCUATT against Tubd1	0.544
GGAUCUUGGAUAAAGUGUGTT against Gpr180	1.73
GCCACUCAUAUUGAUCCAUTT against Prss34	-2.31 (active)
GCCUGUCAACUACCCAUAUTT against Ergic3	-1.13
CCAUGUGCUGUGCACUACGTT against Chst14	0.358
CCACUUCAUGAUUGAGUGCTT against Phf8-ps	-0.836
GCCAAAAGUCGAGCACCUCTT against Lrrc8d	0.43
GGAUUUCAAGGGAAUUUGATT against Wbp4	-0.271
GGUAAUGAGGACAUGGAUCTT against Lyrm4	0.467
GGCCGAUGCCAAAUUGGUATT against Olfm1	0.0323
GGAUAUCGUCUGCUACCUGTT against Dgkb	0.945
GGAGAGUAUCAGCAAUGAATT against Impg2	1.02
GGAAUGAAAAACCUACAUGTT against Cxcl13	0.453
GGCAUAUUCCGUUUUUAAATT against Pafah1b1	-1.09
GGAGGAUUCCCUCUAUAUUTT against Slc33a1	0.118
GGGUGUCAUAUAUAUUGCUTT against Gpr83	0.889
GGCCAGACAAAUGAUGCCATT against Slc25a30	-3.04 (active)
GGAAGAUGCCAUCUUACACTT against Borcs7	2.5 (active)
GGAGAAUUACGGUGCCAACTT against Ncoa3	-0.354
GGAGGGAAUAUGCAAAUAGTT against Ftdc2	2.36 (active)
GCCAUAUGGGCAGAUGUUUTT against Sec24b	-0.682

Sequence	z-score
GUACCCAAAAUGUUGAUGATT against Olfr979	0.794
GGCUCUAUGUUUAUAAUGATT against Olfm5	-2.07 (active)
GGAAAACCAGCACAAUUUATT against Cadm1	2.49 (active)
GGGUAACAACCAUGUCCGUTT against Pspn	1.26
GCCUGCUUUGGAAAAAUCATT against Akr1c12	0.209
GGCUACAGAAGCUACUAAATT against Akr1c6	1.23
GGAAAGUGCCAUGAAGACCTT against Dbi	-1.42
GCCAAUUUUGAACCACUACTT against Itga8	-0.56
GCAUGUUUUGGUGUAUAGUTT against Arl4a	-1.81
GGAUCGAGACAAGGCCAAATT against Fes	3.22 (active)
GGCUAUGCUUCUUUCCUUUTT against Cfhr1	0.846
GAAGCAGGCCUGGGAUCUUTT against Vmn1r41	2.01 (active)
GGAAAGGUCAAGAGAAUUUTT against Strn3	-1.16
GGACUUUGAGGAGAAGGAUTT against Rabep2	-1.34
GCUCUGCAUGACCUUACCUTT against Ugt2b1	0.245
GGCGGUGAUGGAAUGAACATT against Plod2	0.706
GUCCCAGUACUUCUUGUUUTT against Vmn1r27	0.675
GCUCUAGGAAUCCAAAUAUTT against 9930014A18Rik	0.8
GCAGUCGCUUUGUUUUAUATT against Olfr1204	-0.225
CCCAGUUAUCCUGAAAAGUTT against Ears2	0.526
GGUCGACAGAUCAAGCCUUTT against Psmb3	-2.18 (active)
GGAAGGAGAACAUUCCUUUTT against Ces1d	-0.198

Sequence	z-score
AAUUGAAGACUGUAAAUACTT against Sst	1.83
GCACUCAGCUAGGUGAAGATT against Hnrnpul1	-0.186
CCUCACUGUGGUAACAUUATT against Olfr452	1.84
GCCACUCGGAGAUUUUUCATT against Slc15a4	-0.6
CCAAACAACCAGCUAAUAUTT against Mia3	-0.375
GCGUGGAGAACCGUUAAUCTT against Shroom3	0.845
GGACAAUAGAUGUGUUUGATT against Ddb2	1.57
GGAAGGUUGUAAGUUUAAATT against Krtap14	2.12 (active)
GGAGAUCAUCCACUUCCAGTT against Dbh	2.06 (active)
GCCACUUCCGGUCAACUAUTT against Cog1	0.801
CCAUCUCUCCAAAGGGCUGTT against Olfr32	0.056
GCAGAGAGUUUUUAUCUGCTT against Vmp1	0.0579
GGAUUUCGAGAAAAUCAACTT against Kctd4	-0.225
GCCUGAAUUUAGUGUUAAGTT against Hnmt	1.72
GGCCAACUAGGGUGUUUGUTT against Tsx	0.182
CGCCGGAAGUUCUACCACUTT against Tmem205	0.223
CCCAGCUUUUCAACUUGCUTT against Tmc4	-1.19
GGAGAAUGGUUCAUAUCUGTT against Trmt44	-0.849
GCACUUUGGCAUAUUUUCATT against Slc6a15	-0.391
CGGAGCAUUGGGACAAUUUTT against Olfr690	1.1
GCAGCAAUCAGAUCAUGUATT against Platr26	-0.694
GGAGAAAGAAAGCAGUUUUTT against 2310067E19Rik	1.55

Sequence	z-score
GGAGGUCAAAGUAAACUGGTT against Tial1	2.2 (active)
CCUCUCAUGUAUCCUGUGATT against Olfr292	-0.205
GGGAACUUUAGCUUAAAUUTT against Lypd6	0.135
GGCGGUCUUUAAGAUGCUCTT against Ubl7	2.12 (active)
GGUUUGGCAUCUAAAGAGCTT against Olfr1412	-2.42 (active)
CCCUUGAACAUUCUACUCUTT against 1700012A03Rik	-0.955
GGCAUGGAAUGAGCUUUUCTT against Nr2e3	3.83 (active)
GGACCUGACCUACUCGUGUTT against Rxrb	-0.216
CCCAUUUGCUCUGUGGAUCTT against Tha1	0.289
GGAGUCUUGCUCUAUAUAATT against Arpc5	1.26
GGCUGCCUAUCCCUAAACUTT against Cpt2	-0.625
UCGAGUGAAGCAGUCUCCATT against Fam189a1	-2.13 (active)
GUGUGGACAACUCCUGAGUTT against 9630041A04Rik	-1.14
GCGCAAACAACACAUCGUCTT against Ccpg1	0.503
UACUCGUAUUCUUAAUUGCTT against Acsl1	-0.272
CCACUUCUCUAAGACAAUCTT against Acox3	-0.107
GCCAAUCUCUGCUAGAUACTT against Slc46a1	0.447
GCAAACCUUCGGUCUUGCCTT against Cd5l	-0.364
GGCUUUUUGCUUCACUACUTT against Slco4c1	1.06
GGAUAACUGUAACAGCCCGTT against Ly6g6c	-2.12 (active)
GGGUGCGGAAAUUCAUUAATT against Mpv17l2	0.803
CGAGCUAACAGCAUUGCUGTT against Ajuba	0.532

Sequence	z-score
GGACUUGACCUCAAGGGAATT against Sox6	2.35 (active)
CGGGUGCUAAAAUGUCUAUTT against Khdrbs2	2.81 (active)
GGAAUCUGUCAUGUGAAUATT against Slc1a5	-0.0766
GAUGGUGUCUAGUGAGAGCTT against Oxct2b	-2.01 (active)
GGCUCUGAAAAUUGAACACTT against Cep83	0.0736
UUGUUCAAGAGCUAGAGAUTT against Atg2a	0.811
CGAGCUAUACGGAAAAAAATT against Efcab12	-1.03
GCUUACAAGGCAUGUAUGATT against Rccd1	3.46 (active)
GCCGUUUACGUUUAUUGUUTT against Cux2	-0.0356
GGGAGUUGAGAAGACAUAATT against Lim2	0.223
GGAAGCUUCAGGAGUAUAUTT against Sdc2	-0.326
CGUAGCACUUCUUCUCUUATT against Dync1li2	0.484
GGACAUCCAACCGUACAUGTT against Ccnd2	0.247
CCUGCAUGCCUAUGUGCGUTT against Ace	2.89 (active)
GGGAAACUUCUUCAUGGGUTT against Dazap2	0.0384
GGCCUCGAACAGUUUAUUATT against Snx12	0.471
GGAACUGGAUCCUAGGAUATT against Sh3bp5l	-1.35
CUGUAAGGCGGAUAAGACCTT against Pantr1	-1.42
GGAGCUUUUAAGAAUGUGGTT against Ireb2	-1.57
CCUUUCUUGUGUUUACAGGTT against P2ry6	-0.347
